The results in this text go back to the supplement of paper PMC10849652.

Experiment in all cases: log2 fold change, soluble protein after heating vs DMSO (PISA); higher = thermal stabilisation; K562 cells, 10 uM, 30 min; active = over 0.2 and 3.5 SD of the protein, either way, in both replicates (recomputed)
Compound in one assay: CN1CCN(CCOc2cc(OC3CCOCC3)c3c(Nc4c(Cl)ccc5c4OCO5)ncnc3c2)CC1 [saracatinib]
The method in brief:
(§1)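 For each measurement, 10 μM compound was applied for 30 min to K562 cells at 2×10^6 cells/mL. Aliquots were heated for 3 min across 48°C-58°C, pooled, and extracted in PBS with 0.5% NP-40 at 4°C; the supernatant after 21,000xg for 90 min was soluble protein. This was quantified by TMTpro 16plex LC-MS/MS with channel sums equalised, and thermal stability was reported relative to control samples from duplicates, on a log2 fold-change scale.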

Compound in a further assay: CN1CCN(c2nc(C3=C(c4c[nH]c5ccccc45)C(=O)NC3=O)c3ccccc3n2)CC1 [sotrastaurin]
Put shortly:
as §1

Compound in another assay: CN1CC[C@H](c2c(O)cc(O)c3c(=O)cc(-c4ccccc4Cl)oc23)[C@H](O)C1 [alvocidib]
Put shortly: as §1

Compound in another assay: CN1CCc2c(c3ccccc3n2Cc2ccc(C(=O)NO)cc2)C1 [Tubastatin A]
Put shortly: as §1

Compound in assay [1]: CNC(=O)C1=CC=CC=C1NC2=NC(=NC=C2Cl)NC3=C(C=C(C=C3)N4CCOCC4)OC
The method in brief:
as §1

Compound in the next assay: CNC(=O)c1ccc(Nc2ncc(C(F)(F)F)c(NCc3nccnc3N(C)S(C)(=O)=O)n2)cc1 [defactinib]
The method in brief:
as §1

Compound in the next assay: CNCc1ccc(-c2[nH]c3cc(F)cc4c3c2CCNC4=O)cc1 [rucaparib]
The method in brief: as §1

Compound in assay [2]: CNc1nc(-c2ccc3c(N)n[nH]c3c2)cc(N2C[C@@H](C(=O)NC3CCCCC3)CC[C@H]2C)n1
Put shortly: as §1

Compound in the next assay: COC(=O)N[C@@H](C)CNc1nccc(-c2cn(C(C)C)nc2-c2cc(Cl)cc(NS(C)(=O)=O)c2F)n1 [encorafenib]
The method in brief:
as §1

Compound in assay [3]: COC(=O)[C@H](CCSC)NC(=O)C1=C(C=C(C=C1)NC[C@H](CS)N)C2=CC=CC=C2
The method in brief: as §1

About 7,900 targets were measured; listed, in parts, are those with a hit and a random draw of the rest. About 0.6% of all pairs of compound and target were hits. Values without a mark were called inactive.

Sequence of UniProt Q9H6H4 (Q9H6H4 whole entry, looked up): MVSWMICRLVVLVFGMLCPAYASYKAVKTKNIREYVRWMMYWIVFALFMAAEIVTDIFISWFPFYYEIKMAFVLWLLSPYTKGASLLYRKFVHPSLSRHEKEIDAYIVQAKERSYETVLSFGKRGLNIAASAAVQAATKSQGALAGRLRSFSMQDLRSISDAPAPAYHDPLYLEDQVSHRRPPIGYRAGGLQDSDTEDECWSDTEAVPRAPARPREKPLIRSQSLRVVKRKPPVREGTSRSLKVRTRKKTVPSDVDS
Sequence of UniProt O14796 (O14796 whole entry, looked up): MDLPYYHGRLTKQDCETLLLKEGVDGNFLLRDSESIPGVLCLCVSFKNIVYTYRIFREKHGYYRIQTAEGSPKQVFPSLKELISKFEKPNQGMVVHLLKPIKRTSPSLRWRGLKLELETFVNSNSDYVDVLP
Sequence of UniProt P35244 (P35244 whole entry, looked up): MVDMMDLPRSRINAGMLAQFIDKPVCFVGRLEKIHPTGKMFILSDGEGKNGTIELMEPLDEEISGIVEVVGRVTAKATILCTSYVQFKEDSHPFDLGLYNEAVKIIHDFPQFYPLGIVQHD
Sequence of UniProt Q9NR46 (Q9NR46 whole entry, looked up): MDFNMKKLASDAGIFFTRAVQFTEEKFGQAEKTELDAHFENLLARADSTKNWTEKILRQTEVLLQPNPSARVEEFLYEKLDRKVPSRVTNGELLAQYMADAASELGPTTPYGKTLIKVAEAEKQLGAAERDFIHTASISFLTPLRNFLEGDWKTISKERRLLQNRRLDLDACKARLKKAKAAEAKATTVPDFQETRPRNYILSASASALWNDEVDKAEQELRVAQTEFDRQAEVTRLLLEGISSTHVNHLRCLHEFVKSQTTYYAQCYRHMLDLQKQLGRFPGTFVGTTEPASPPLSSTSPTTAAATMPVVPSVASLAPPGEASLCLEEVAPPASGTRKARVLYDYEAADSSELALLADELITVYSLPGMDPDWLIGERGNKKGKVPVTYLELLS
Sequence of UniProt Q15758 (Q15758 whole entry, looked up): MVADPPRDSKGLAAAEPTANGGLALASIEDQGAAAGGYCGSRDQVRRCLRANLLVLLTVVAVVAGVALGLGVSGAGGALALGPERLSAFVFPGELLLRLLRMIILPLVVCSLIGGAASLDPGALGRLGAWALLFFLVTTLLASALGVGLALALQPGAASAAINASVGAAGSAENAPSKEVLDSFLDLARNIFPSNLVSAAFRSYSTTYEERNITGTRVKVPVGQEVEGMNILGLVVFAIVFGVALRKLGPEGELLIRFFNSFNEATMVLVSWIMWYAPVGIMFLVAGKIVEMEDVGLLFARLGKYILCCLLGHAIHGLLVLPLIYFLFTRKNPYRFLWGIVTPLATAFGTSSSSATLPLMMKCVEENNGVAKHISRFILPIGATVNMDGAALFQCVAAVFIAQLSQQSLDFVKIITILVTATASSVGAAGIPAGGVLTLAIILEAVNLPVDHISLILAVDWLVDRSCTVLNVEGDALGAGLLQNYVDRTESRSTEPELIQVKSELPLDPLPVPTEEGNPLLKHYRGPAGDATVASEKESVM
Sequence of UniProt Q9BUV8 (Q9BUV8 whole entry, looked up): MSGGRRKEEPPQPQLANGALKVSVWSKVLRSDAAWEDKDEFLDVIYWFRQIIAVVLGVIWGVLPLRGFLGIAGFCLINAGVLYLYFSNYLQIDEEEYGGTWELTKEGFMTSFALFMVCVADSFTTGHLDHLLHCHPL
Sequence of UniProt Q9NSI8 (Q9NSI8 whole entry, looked up): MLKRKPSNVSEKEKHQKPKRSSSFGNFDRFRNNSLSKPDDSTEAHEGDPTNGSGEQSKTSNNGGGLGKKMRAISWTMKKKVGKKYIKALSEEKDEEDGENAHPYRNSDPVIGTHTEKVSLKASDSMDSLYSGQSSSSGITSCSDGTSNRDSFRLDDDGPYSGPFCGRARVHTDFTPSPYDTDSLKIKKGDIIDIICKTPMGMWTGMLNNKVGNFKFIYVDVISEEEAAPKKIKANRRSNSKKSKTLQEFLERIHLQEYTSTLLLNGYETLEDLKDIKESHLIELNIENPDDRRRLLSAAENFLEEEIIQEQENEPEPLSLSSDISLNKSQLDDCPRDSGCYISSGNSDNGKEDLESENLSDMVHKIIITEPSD
Sequence of UniProt Q99590 (Q99590 whole entry, looked up): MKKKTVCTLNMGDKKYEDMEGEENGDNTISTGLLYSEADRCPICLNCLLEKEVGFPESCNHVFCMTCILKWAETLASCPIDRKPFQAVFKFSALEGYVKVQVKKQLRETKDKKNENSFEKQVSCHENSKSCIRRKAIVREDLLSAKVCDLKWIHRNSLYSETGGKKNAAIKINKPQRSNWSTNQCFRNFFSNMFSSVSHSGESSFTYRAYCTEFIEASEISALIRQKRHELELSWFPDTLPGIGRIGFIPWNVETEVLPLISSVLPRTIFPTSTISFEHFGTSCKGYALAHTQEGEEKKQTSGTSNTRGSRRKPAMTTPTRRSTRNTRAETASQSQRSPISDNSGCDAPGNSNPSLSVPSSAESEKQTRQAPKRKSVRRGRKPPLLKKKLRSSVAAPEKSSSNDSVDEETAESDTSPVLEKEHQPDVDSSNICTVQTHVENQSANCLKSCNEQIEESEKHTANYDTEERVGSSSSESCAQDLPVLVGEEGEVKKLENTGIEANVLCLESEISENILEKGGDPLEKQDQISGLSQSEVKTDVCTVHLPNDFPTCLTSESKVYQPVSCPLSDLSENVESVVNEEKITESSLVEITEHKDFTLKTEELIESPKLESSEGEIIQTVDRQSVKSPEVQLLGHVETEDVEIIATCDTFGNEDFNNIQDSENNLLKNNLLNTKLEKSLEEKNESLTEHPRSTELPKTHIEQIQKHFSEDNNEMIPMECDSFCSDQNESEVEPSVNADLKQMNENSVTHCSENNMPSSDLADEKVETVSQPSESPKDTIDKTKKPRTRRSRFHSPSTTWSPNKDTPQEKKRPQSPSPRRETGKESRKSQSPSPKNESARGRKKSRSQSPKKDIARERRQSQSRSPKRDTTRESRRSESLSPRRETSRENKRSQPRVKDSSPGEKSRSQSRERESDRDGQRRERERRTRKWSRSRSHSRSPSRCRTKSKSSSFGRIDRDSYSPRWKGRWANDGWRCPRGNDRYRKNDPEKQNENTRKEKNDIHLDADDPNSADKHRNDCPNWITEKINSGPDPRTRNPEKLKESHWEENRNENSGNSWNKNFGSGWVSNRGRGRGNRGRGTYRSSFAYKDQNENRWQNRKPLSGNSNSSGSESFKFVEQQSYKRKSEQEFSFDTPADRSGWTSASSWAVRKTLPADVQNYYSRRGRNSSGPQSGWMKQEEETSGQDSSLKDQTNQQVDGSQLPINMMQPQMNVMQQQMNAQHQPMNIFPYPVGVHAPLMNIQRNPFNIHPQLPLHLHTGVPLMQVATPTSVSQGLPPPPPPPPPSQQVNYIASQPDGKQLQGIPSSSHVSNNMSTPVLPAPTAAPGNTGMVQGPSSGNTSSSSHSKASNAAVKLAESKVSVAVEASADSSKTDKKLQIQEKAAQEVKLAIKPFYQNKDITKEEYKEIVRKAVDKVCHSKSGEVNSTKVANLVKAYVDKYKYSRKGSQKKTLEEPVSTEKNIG
Sequence of UniProt P51148 (P51148 whole entry, looked up): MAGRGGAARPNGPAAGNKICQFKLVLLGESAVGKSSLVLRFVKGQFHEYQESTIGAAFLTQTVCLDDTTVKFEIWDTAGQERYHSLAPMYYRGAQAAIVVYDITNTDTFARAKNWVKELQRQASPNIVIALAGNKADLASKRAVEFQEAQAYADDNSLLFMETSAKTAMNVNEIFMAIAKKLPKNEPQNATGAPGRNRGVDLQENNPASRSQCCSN
Sequence of UniProt O95470 (O95470 whole entry, looked up): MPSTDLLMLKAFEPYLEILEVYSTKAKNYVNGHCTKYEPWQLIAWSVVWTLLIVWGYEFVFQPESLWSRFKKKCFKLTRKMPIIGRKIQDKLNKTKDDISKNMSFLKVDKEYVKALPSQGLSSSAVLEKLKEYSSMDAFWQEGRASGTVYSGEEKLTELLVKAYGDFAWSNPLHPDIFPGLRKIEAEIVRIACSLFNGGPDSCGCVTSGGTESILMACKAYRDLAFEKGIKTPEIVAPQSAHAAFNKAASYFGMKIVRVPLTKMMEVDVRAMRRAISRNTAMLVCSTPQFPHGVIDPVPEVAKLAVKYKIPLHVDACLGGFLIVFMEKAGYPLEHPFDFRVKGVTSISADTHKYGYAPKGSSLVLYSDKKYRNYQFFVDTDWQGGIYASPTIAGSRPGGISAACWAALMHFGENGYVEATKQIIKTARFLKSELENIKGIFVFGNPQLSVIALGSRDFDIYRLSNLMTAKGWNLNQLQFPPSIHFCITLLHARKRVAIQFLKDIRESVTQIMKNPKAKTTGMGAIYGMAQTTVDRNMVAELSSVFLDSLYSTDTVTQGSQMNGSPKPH
Sequence of UniProt P11233 (P11233 whole entry, looked up): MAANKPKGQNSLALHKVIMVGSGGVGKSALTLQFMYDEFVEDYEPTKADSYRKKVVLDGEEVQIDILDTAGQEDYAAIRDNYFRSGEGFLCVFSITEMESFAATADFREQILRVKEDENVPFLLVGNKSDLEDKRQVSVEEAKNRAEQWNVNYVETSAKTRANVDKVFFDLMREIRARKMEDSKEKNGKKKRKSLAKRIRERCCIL

As to SGPL1 (UniProt O95470), the log2 fold change with saracatinib is -0.014; in the assay with sotrastaurin it was 0.03; with alvocidib, 0.04; with Tubastatin A, -0.031; in assay [1], 0.064; with defactinib, 0.012. Besides, the log2 fold change with rucaparib was 0.1; in assay [2], 0.015; with encorafenib it was 0.08; in [3], -0.157.
Take SAMSN1 isoform 3 (UniProt Q9NSI8): the log2 fold change was -0.023 in the assay with saracatinib; -0.081 with sotrastaurin; -0.058 with alvocidib; 0.036 with Tubastatin A; 0.002 in [1]; -0.051 in the assay with defactinib. The log2 fold change is -0.003 with rucaparib, -0.029 in assay [2], 0.046 with encorafenib and 0.024 in [3].
SH2D1B (UniProt O14796): the log2 fold change is -1 (active) with saracatinib; 0.05 with sotrastaurin; -0.029 with alvocidib; -0.046 with Tubastatin A; -0.214 in assay [1]; -0.06 with defactinib. The log2 fold change with rucaparib is 0.045; in [2], -0.026; with encorafenib it was 0.295; in [3] it was 0.242.
As to RAB5C isoform 2 (UniProt P51148), the log2 fold change was 0.08 with saracatinib; -0.011 in the assay with sotrastaurin; 0.011 in the assay with alvocidib; 0.013 with Tubastatin A; -0.013 in assay [1]; -0.011 with defactinib. Also, the log2 fold change with rucaparib is -0.02; in assay [2], 0.003; with encorafenib it was -0.039; in assay [3], 0.017.
As for RPS3 (UniProt P23396), the log2 fold change in the assay with saracatinib is -0.03; in the assay with sotrastaurin, 0.031; in the assay with alvocidib, 0.201; with Tubastatin A, 0.094; in assay [1] it was 0.082; in the assay with defactinib it was 0.208. The log2 fold change in the assay with rucaparib is 0.097; in assay [2], 0.04; in the assay with encorafenib, 0.045; in [3] it was 0.002.
SLC1A5 (UniProt Q15758): the log2 fold change with saracatinib is 0; in the assay with sotrastaurin, 0.064; with alvocidib, -0.027; with Tubastatin A, -0.023; in assay [1], -0.09; in the assay with defactinib, -0.01. Also, the log2 fold change is -0.015 in the assay with rucaparib, 0.033 in assay [2], -0.045 with encorafenib and 0.058 in assay [3].
Regarding RPA3 (UniProt P35244), the log2 fold change in the assay with saracatinib was 0.015; with sotrastaurin it was -0.014; with alvocidib, -0.04; with Tubastatin A, 0.022; in assay [1], 0.181; with defactinib it was -0.054. Further, the log2 fold change in the assay with rucaparib was -0.048; in assay [2] it was 0.015; with encorafenib it was 0.06; in [3] it was 0.014.
As for REEP4 (UniProt Q9H6H4), the log2 fold change was 0.047 with saracatinib; -0.068 with sotrastaurin; 0.034 in the assay with alvocidib; 0.018 with Tubastatin A; -0.122 in assay [1]; 0.008 in the assay with defactinib. Moreover, the log2 fold change with rucaparib is 0.086; in assay [2], -0.014; with encorafenib, -0.013; in assay [3] it was -0.01.
Turning to SART3, A0A499FI31, the log2 fold change with saracatinib was -0.011; with sotrastaurin it was -0.13; in the assay with alvocidib, -0.291 (active); with Tubastatin A, 0.035; in assay [1], 0.021; with defactinib it was -0.448 (active). Further, the log2 fold change is -0.156 with rucaparib, -0.041 in [2], 0.025 in the assay with encorafenib and 0.001 in [3].
Turning to RALA (UniProt P11233), the log2 fold change with saracatinib is 0.203 (active); with sotrastaurin, 0.05; in the assay with alvocidib, 0.013; in the assay with Tubastatin A, -0.008; in [1], -0.045; with defactinib it was 0.017. The log2 fold change with rucaparib was 0.002; in assay [2] it was 0.086; with encorafenib, 0.033; in assay [3] it was 0.004.
Take RPS19 (UniProt P39019): the log2 fold change with saracatinib is -0.024; in the assay with sotrastaurin, 0.001; with alvocidib, 0.178; with Tubastatin A it was 0.089; in assay [1], 0.07; with defactinib, 0.167. Further, the log2 fold change with rucaparib was 0.136; in assay [2] it was 0.064; in the assay with encorafenib, 0.028; in [3] it was -0.004.
For RAB5IF isoform 5 (UniProt Q9BUV8), the log2 fold change in the assay with saracatinib is 0.114; with sotrastaurin, -0.018; with alvocidib, -0.115; with Tubastatin A it was -0.139; in [1] it was -0.08; with defactinib, -0.01. The log2 fold change is -0.014 with rucaparib, -0.018 in assay [2], 0.08 with encorafenib and 0.031 in [3].
Turning to SCAF11 (UniProt Q99590), the log2 fold change was 0.075 with saracatinib; 0.227 with sotrastaurin; 1.25 (active) with alvocidib; -0.052 with Tubastatin A; -0.077 in [1]; 0.579 (active) with defactinib. For the same target, the log2 fold change with rucaparib was 0.35; in [2], -0.052; in the assay with encorafenib, 0.042; in assay [3], 0.188.
Turning to SH3GLB2 (UniProt Q9NR46), the log2 fold change is -0.059 in the assay with saracatinib; -0.08 with sotrastaurin; -0.13 with alvocidib; 0.024 in the assay with Tubastatin A; -0.048 in [1]; -0.148 with defactinib. Also, the log2 fold change in the assay with rucaparib was 0.042; in [2], -0.02; in the assay with encorafenib, 0.029; in assay [3] it was -0.086.
In the case of RBM27 (UniProt Q9P2N5), the log2 fold change is 0.04 in the assay with saracatinib; -0.039 with sotrastaurin; -0.141 with alvocidib; 0.013 in the assay with Tubastatin A; -0.297 (active) in assay [1]; -0.303 (active) with defactinib. In addition, the log2 fold change with rucaparib is -0.015; in assay [2] it was 0.033; in the assay with encorafenib, -0.011; in assay [3] it was -0.042.
